Experimental data reported in PubChem BioAssay (NCI).
The panel holds about 83,000 compounds, 20% with a hit somewhere; the sample as a whole holds those more often.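 Values shown are percent growth following 48 h exposure of cells in 96-well plates to a single concentration of compound; below 10 was considered active.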 The source made the active and inactive calls.

System: MCF7 breast
Test: NCI-60 one-dose screen, 48 h (100 = growth as untreated, 0 = no growth, -100 = all killed)
Details: 10 µM unless noted

Compound	growth
COc1cc(OC)c(S(N)(=O)=O)cc1C(C)=O	89.8% (inactive)
O=S(=O)(Nc1ccc2c(c1)OCO2)c1ccc(-c2cnc(C3CC3)o2)cc1	22.3% (inactive)
COc1cccc2c1CN(C(=O)c1ccc(O)c(C(=O)N3Cc4ccc(OCCC[P+](c5ccccc5)(c5ccccc5)c5ccccc5)cc4C3)c1)C2	17.9% (inactive)
O=S(=O)(Nc1ccc(I)cc1Cl)c1ccc(-c2cnc(C3CC3)o2)cc1	23.1% (inactive)
C=C(C=O)[C@@H]1CC[C@]2(CO)CC[C@]3(C)[C@H](CC[C@@H]4[C@@]5(C)CCCNC(C)(C)[C@@H]5CC[C@]43C)[C@@H]12	12.7% (inactive)
C=CCn1c(SCC(=O)Nc2ccc(C(=O)/C=C/c3cccc([N+](=O)[O-])c3)cc2)nnc1-c1c[nH]c2ccccc12	25.4% (inactive)
CNC(=O)c1c(NC(=O)c2cccc(C(F)(F)F)c2F)sc2c1CCC(=O)C2	6.33% (active)
COc1ccc(C2c3sc4c(C)cccc4c3Oc3nc(CC(=O)Nc4ccccc4)[nH]c(=O)c32)cc1 (stereo unspecified)	55.6% (inactive)
COCCNc1ccc2ncc(C#Cc3cncc(C(=O)Nc4ccc(CN5CCN(C)CC5)c(C(F)(F)F)c4)c3)n2n1	-30.7% (active)
CCN1CCN(C(=O)[C@]23CCC(C)(C)C[C@H]2C2=CC[C@@H]4[C@@]5(C)Cc6c([nH]c7ccccc67)C(C)(C)[C@@H]5CC[C@@]4(C)[C@]2(C)CC3)CC1	78.1% (inactive)
CCn1c(SCC(=O)Nc2cccc(C(=O)/C=C/c3ccc(C)cc3)c2)nc2ccccc2c1=O	19.7% (inactive)
